# Assay results as given in PubChem BioAssay AID1159554 (Broad Institute, 2015).
# In all, about 94,000 compounds went through this assay and about 2,100 (2.2%) were called active. This excerpt belongs to a sample that is enriched for actives. Unmarked numbers belong to inactive results. Cut-off read from the data, not from the text of the source: active = activity change below about -80%; inconclusive = no clear call, values can overlap the other calls; inactive = above that.
# Experiment: P. falciparum Dd2 growth inhibitors, primary screen, SYBR Green fluorescence, single dose replicates (AID 1159554)
# Settings: 72 h, at 10 µM, active compounds read low
row,SMILES,activity change
1,CO[C@@H]1CN(C)C(=O)c2cc(NS(=O)(=O)c3ccccc3)ccc2OC[C@@H](C)N(C(=O)NC(C)C)C[C@@H]1C,20.8%
2,COc1ccc(S(=O)(=O)N(C)C[C@H]2Oc3c(NC(=O)Nc4cccc5ccccc45)cccc3C(=O)N([C@@H](C)CO)C[C@H]2C)cc1,-88.1% (active)
3,C[C@@H]1CCCCO[C@H](CN(C)S(=O)(=O)c2cccs2)[C@@H](C)CN([C@@H](C)CO)C(=O)c2cc(NC(=O)NC3CCCCC3)ccc2O1,-76%
4,C[C@@H]1CN([C@@H](C)CO)C(=O)c2cc(NC(=O)Nc3cccc4ccccc34)ccc2O[C@@H](C)CCCCO[C@@H]1CN(C)S(=O)(=O)c1ccc(Cl)cc1,-85.2% (active)
5,Cc1cc(C(=O)Nc2cccc3c2O[C@@H](CN(C)Cc2ccc(C(=O)Nc4ccccc4N)cc2)[C@H](C)CN([C@@H](C)CO)C3=O)n(C)n1,-84.4% (active)
6,C[C@H]1CN([C@@H](C)CO)S(=O)(=O)c2ccc(C#Cc3ccccc3)cc2O[C@@H]1CN(C)C(=O)C1CC1,-86.3% (active)
7,COc1ccc2c3c([nH]c2c1)[C@@H](CO)N(C(=O)CC1CC1)CC31CCN(Cc2cccnc2)CC1,-7.62%
8,C[C@H](CO)N1C[C@H](C)[C@H](CN(C)Cc2ccc(Cl)c(Cl)c2)OCCCC[C@H](C)Oc2ccc(NC(=O)NC3CCCCC3)cc2C1=O,-14.4%
9,CCC(=O)N(C)C[C@H]1Oc2ncc(C#CC(C)C)cc2C(=O)N([C@@H](C)CO)C[C@H]1C,34.1%
10,O=C(Nc1ccccc1)N[C@@H]1CC[C@H](CCn2cc(-c3ccccc3F)nn2)O[C@@H]1CO,-68%
11,COc1ccc(S(=O)(=O)N(C)C[C@@H]2OCc3ccccc3-c3ccccc3C(=O)N([C@@H](C)CO)C[C@@H]2C)cc1,-71.4%
12,CN(C)CC(=O)N[C@@H]1CC[C@H](CC(=O)O)O[C@H]1CO,14.9%
13,O=C(C1CCCC1)N1[C@@H](CO)[C@@H](c2ccccc2)C12CN(Cc1ccc(F)cc1)C2,-28%
14,C[C@@H]1CN([C@H](C)CO)C(=O)Cc2cc(NC(=O)Nc3ccccc3)ccc2O[C@@H]1CN(C)Cc1ccc(C(F)(F)F)cc1,2.2%
15,CCC(=O)Nc1ccc2c(c1)C(=O)N(C)C[C@@H](OC)[C@@H](C)CN(Cc1ccccc1F)[C@H](C)CO2,-23.2%
16,C[C@H]1CN([C@@H](C)CO)C(=O)c2ccccc2-c2ccccc2CO[C@@H]1CN(C)S(=O)(=O)c1ccc(C(F)(F)F)cc1,-83.7% (active)
17,C[C@H](CO)N1C[C@H](C)[C@H](CN(C)Cc2ccc(C(=O)Nc3ccccc3N)cc2)Oc2ccc(NS(C)(=O)=O)cc2C1=O,-28.4%
18,COc1ccc(NC(=O)Nc2ccc3c(c2)C(=O)N([C@@H](C)CO)C[C@H](C)[C@H](CN(C)CC2CCCCC2)O3)cc1,13.9%
19,Cc1ccccc1S(=O)(=O)N(C)C[C@@H]1OCc2ccccc2-c2c(n(C)c3ccccc23)C(=O)N([C@H](C)CO)C[C@H]1C,-67.7%
20,CNC[C@H]1Oc2cc(C#Cc3ccccc3)ccc2S(=O)(=O)N([C@@H](C)CO)C[C@@H]1C,-85% (active)
21,C[C@@H]1CCCCO[C@H](CN(C)C(=O)Nc2ccccc2)[C@H](C)CN([C@H](C)CO)C(=O)c2cc(NC(=O)Nc3ccccc3)ccc2O1,-88.7% (active)
22,CCS(=O)(=O)N1CC2(C1)CN(S(=O)(=O)c1ccccc1)[C@H](CO)c1c2c2ccc(OC)cc2n1C,-29.8%
23,COc1ccc(NC(=O)N(C)C[C@@H]2Oc3ncc(-c4ccc(C#N)cc4)cc3C(=O)N([C@@H](C)CO)C[C@H]2C)cc1,34.7%
24,O=C(CC1CC1)N1CC[C@@H]2[C@@H](CO)Nc3ccc(-c4ccccc4)cc3[C@@H]21,4.83%

row,SMILES,activity change
1,CC(=O)N(C)C[C@@H]1Oc2cc(C#Cc3ccccc3F)ccc2S(=O)(=O)N([C@@H](C)CO)C[C@@H]1C,-36.8%
2,CN1C(=O)c2cc(NC(=O)C3CCOCC3)ccc2OC[C@@H]2O[C@@H](CC(=O)NCC3CC3)CC[C@@H]21,6.17%
3,COc1ccc(NC(=O)Nc2ccc3c(c2)C(=O)N([C@H](C)CO)C[C@@H](C)[C@H](CN(C)C(=O)Nc2ccc(C(F)(F)F)cc2)OCCCC[C@@H](C)O3)cc1,-69%
4,C[C@H](CO)N1C[C@H](C)[C@@H](CN(C)C(=O)C2CC2)Oc2cc(C#CC3CC3)ccc2S1(=O)=O,-9.49%
5,O=C(C[C@@H]1CC[C@@H]2[C@H](COC[C@H](O)CN2C(=O)c2ccncc2)O1)NCc1cc(F)cc(F)c1,1.9%
6,COCC(=O)Nc1ccc2c(c1)C(=O)N(C)[C@H]1CC[C@@H](CC(=O)Nc3cn(C)nc3C)O[C@@H]1CO2,-1.96%
7,Cc1ccc(S(=O)(=O)N(C)C[C@@H]2OCCCC[C@@H](C)Oc3ccc(NC(=O)Nc4ccc(C(F)(F)F)cc4)cc3C(=O)N([C@@H](C)CO)C[C@@H]2C)cc1,-86.1% (active)
8,C/C=C/c1ccc([C@H]2[C@@H](CO)N(C(=O)NCCC)[C@H]2CN(C)C(C)=O)cc1,0.514%
9,CC=Cc1ccc2n(c1=O)C[C@@H]1[C@@H](CO)[C@H](C(=O)NCC)[C@H]2N1CCC(F)(F)F (mixture of isomers),0.676%
10,C/C=C/c1ccc([C@@H]2[C@H](CO)N(S(=O)(=O)Cc3ccccc3)C23CN(C(=O)C2CCOCC2)C3)cc1,-52%
11,C[C@@H]1CCCCO[C@@H](CN(C)Cc2ccc(Cl)c(Cl)c2)[C@H](C)CN([C@H](C)CO)C(=O)c2cc(NC(=O)Nc3ccc(F)cc3)ccc2O1,-83% (active)
12,COc1ccc2c3c([nH]c2c1)[C@@H](CO)N(C(C)=O)CC31CCN(Cc2ccccc2Cl)CC1,-38.2%
13,O=C(C[C@@H]1C=C[C@H](NC(=O)Nc2ccccc2F)[C@@H](CO)O1)NCc1ccccc1,-0.106%
14,CCC(=O)N(C)C[C@H]1Oc2cc(/C=C/c3ccccc3)ccc2S(=O)(=O)N([C@H](C)CO)C[C@H]1C,-20.8%
15,C[C@@H]1CN([C@@H](C)CO)C(=O)c2c(c3ccccc3n2C)-c2ccccc2CO[C@H]1CN(C)S(=O)(=O)c1cccs1,-56.5%
16,C[C@H]1CN([C@@H](C)CO)C(=O)Cc2cc(NC(=O)Nc3ccc4c(c3)OCO4)ccc2O[C@H]1CN(C)Cc1ccc(C(=O)Nc2ccccc2N)cc1,-81.3% (active)
17,COc1ccc2c3c([nH]c2c1)[C@@H](CO)N(C(=O)NC(C)C)CC31CN(C(=O)C2CCCC2)C1,12.7%
18,Cc1noc(C)c1S(=O)(=O)Nc1ccc2c(c1)C(=O)N([C@@H](C)CO)C[C@@H](C)[C@H](CN(C)S(=O)(=O)c1ccc(Cl)cc1)OCCCC[C@H](C)O2,-80.6% (active)
19,COc1ccc2c3c(n(C)c2c1)[C@@H](CO)NCC31CN(S(=O)(=O)c2cccc(C)c2)C1,-18.8%
20,COc1ccc(S(=O)(=O)Nc2ccc3c(c2)CC(=O)N([C@@H](C)CO)C[C@@H](C)[C@@H](CN(C)Cc2ccc(C(=O)Nc4ccccc4N)cc2)O3)cc1,-80.3% (active)
21,C[C@@H]1CN([C@@H](C)CO)C(=O)Cc2cc(NC(=O)C3CCCCC3)ccc2O[C@@H]1CN(C)Cc1ccc(C(=O)Nc2ccccc2N)cc1,-83.7% (active)
22,COc1ccc2c3c([nH]c2c1)[C@@H](CO)N(Cc1ccncc1)CC31CN(C(=O)CN(C)C)C1,-8.59%
23,Cc1noc(C)c1S(=O)(=O)Nc1ccc2c(c1)C(=O)N([C@@H](C)CO)C[C@@H](C)[C@H](CN(C)C(=O)Nc1cccc3ccccc13)OCCCC[C@H](C)O2,-39%
24,CCCNC(=O)[C@@H]1[C@@H](CO)[C@@H]2Cn3c(ccc(-c4ccccc4F)c3=O)[C@H]1N2CC1CC1,4.78%

row,SMILES,activity change
1,C[C@H]1CN([C@@H](C)CO)S(=O)(=O)c2ccc(C#Cc3cccnc3)cc2O[C@H]1CN(C)C(=O)CN(C)C,-40.6%
2,C[C@H](CO)N1C[C@H](C)[C@@H](CN(C)S(C)(=O)=O)OCCCC[C@H](C)Oc2ccc(NC(=O)Nc3ccc(C(F)(F)F)cc3)cc2C1=O,30.4%
3,CN1c2ccc(C3=CCCCC3)cc2[C@@H]2[C@@H](CCN2C(=O)Nc2cc(F)ccc2F)[C@@H]1CO,-41.1%
4,CC(=O)N(C)C[C@@H]1Oc2cc(-c3cncnc3)ccc2S(=O)(=O)N([C@@H](C)CO)C[C@H]1C,21.6%
5,C[C@@H]1CN([C@H](C)CO)C(=O)Cc2cc(NC(=O)Nc3ccccc3)ccc2O[C@H]1CN(C)Cc1ccc(Cl)c(Cl)c1,-5.47%
6,COc1ccc(-c2ccc([C@@H]3[C@H](CN(C)S(C)(=O)=O)N[C@@H]3CO)cc2)cc1,-61.4%
7,CNC[C@H]1OCCCC[C@H](C)Oc2ccc(NC(=O)Nc3ccc(C(F)(F)F)cc3)cc2C(=O)N([C@H](C)CO)C[C@@H]1C,-14.8%
8,C[C@H](CO)N1C[C@H](C)[C@H](CN(C)C(=O)C2CC2)Oc2ncc(C#Cc3ccccc3)cc2C1=O,-17.2%
9,CO[C@H]1CN(C)C(=O)c2ccc(NC(=O)C3CC3)cc2OC[C@@H](C)N(C)C[C@H]1C,24.8%
10,C[C@H](CO)N1C[C@H](C)[C@@H](CN(C)Cc2ccc(Cl)c(Cl)c2)Oc2ccc(NC(=O)Nc3ccc(C(F)(F)F)cc3)cc2CC1=O,-87.2% (active)
11,C[C@@H]1CN([C@@H](C)CO)C(=O)c2cccc(NC(=O)Nc3cccc4ccccc34)c2O[C@H]1CN(C)S(=O)(=O)c1ccccc1,-19.1%
12,C[C@H](O)C#Cc1ccc2c(c1)O[C@@H](CN(C)C(=O)C1CC1)[C@H](C)CN([C@H](C)CO)S2(=O)=O,2.01%
13,C[C@@H]1CN([C@@H](C)CO)C(=O)Cc2cc(NC(=O)C3CCCCC3)ccc2O[C@@H]1CN(C)Cc1ccc(-c2ccccc2)cc1,-20.2%
14,C[C@H](CO)N1C[C@H](C)[C@@H](CN(C)Cc2cccc(F)c2)Oc2cc(C#CC3CC3)ccc2S1(=O)=O,-15.8%
15,Cc1noc(C)c1S(=O)(=O)N(C)C[C@@H]1OCCCC[C@@H](C)Oc2ccc(NS(=O)(=O)c3ccccc3)cc2C(=O)N([C@H](C)CO)C[C@@H]1C,-10.1%
16,COCC(=O)Nc1ccc2c(c1)C(=O)N(C)[C@H]1CC[C@@H](CC(=O)NCc3cccc(F)c3)O[C@H]1CO2,-2.71%
17,COc1ccc(-c2ccc3c(c2)O[C@H](CN(C)Cc2ccccc2C(=O)O)[C@H](C)CN([C@@H](C)CO)S3(=O)=O)cc1,-14.1%
18,C[C@@H]1CN([C@H](C)CO)C(=O)c2cc(NC(=O)Nc3ccc(F)cc3)ccc2O[C@@H](C)CCCCO[C@H]1CN(C)Cc1ccc(Cl)c(Cl)c1,-77.2%
19,COc1ccccc1-c1ccc2c(c1)O[C@@H](CN(C)C)[C@H](C)CN([C@H](C)CO)S2(=O)=O,-28.9%
20,CC(C)(C)[S@](=O)N1Cc2cc(C(=O)N3CCCCC3)nc(-c3cccc(Br)c3)c2[C@@H]1CCO,-2.81%
21,COCC(=O)N1CC2(C1)[C@@H](c1ccc(-c3cccc(F)c3)cc1)[C@@H](CO)N2C(=O)COC,13.9%
22,COc1ccc2c3c([nH]c2c1)[C@@H](CO)N(Cc1cccc(F)c1)CC31CN(CC2CC2)C1,-82.5% (active)
23,COc1ccc(NC(=O)Nc2ccc3c(c2)C(=O)N([C@H](C)CO)C[C@H](C)[C@H](CN(C)Cc2ccncc2)OCCCC[C@H](C)O3)cc1,29.4%
